PubChem BioAssay (NCATS)
Records with an inconclusive call do not appear. Activity calls are given as the source filed them. The call rests on the fitted dose curve; in most records, active means well fitted curve in the direction sought with a large enough effect; inconclusive means small, poorly fitted or top-dose-only effect, or another doubt; inactive means no such curve, though single readings can be large; an effect the other way counts as inactive or inconclusive.

Assays:
[1] = Cell Viability - N2a (AID 540); conditions: N2a mouse neuroblastoma cell viability; series mostly up to 92.2 µM;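 further: cells exposed to compound for 40 h at 37 °C; nearly all actives have a fitted effect of over 45% in size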
Outline: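 First, 1500 N2a cells per well incubate 5 hr at 37 °C; next, compounds are added and incubated 40 hr at 37 °C; finally CellTiter-Glo is added and luminescence read after 20 min, with AC50 derived by Hill modeling.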

[2] = Cell Viability - HUV-EC-C (AID 542); conditions: HUV-EC-C endothelial cell viability, qHTS; series mostly up to 92.2 µM;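 further: cells exposed to compound for 40 hours; nearly all actives have a fitted effect of over 35% in size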
Outline: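 Decrease in cellular ATP, quantified by luciferase luminescence, reflects toxicity in normal human vascular endothelial HUV-EC-C cells given compound for 40 hr in complete culture medium. Values are AC50s from concentration-response curves.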

[3] = Cell Viability - H-4-II-E (AID 543); conditions: H-4-II-E rat hepatoma viability; series mostly up to 92.2 µM;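 further: cells exposed to compound for 40 hours; nearly all actives have a fitted effect of over 35% in size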
Outline: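 Here, cytotoxicity is measured in the rat hepatoma line H-4-II-E as loss of intracellular ATP after 40 hr compound treatment, detected by luciferase luminescence.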

[4] = Cell Viability - SH-SY5Y (AID 544); conditions: SH-SY5Y neuroblastoma cell viability; series mostly up to 92.2 µM;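 further: cells exposed to compound for 40 hours; nearly all actives have a fitted effect of over 55% in size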
Outline: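 Cytotoxicity is scored as a concentration-dependent fall in intracellular ATP in human SH-SY5Y cells treated 40 hr in complete culture medium. Potency is expressed as AC50 from a Hill equation fit.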

[5] = Cell Viability - Renal Proximal Tubule (AID 545); conditions: renal proximal tubule cells viability, primary cells of rat origin; series mostly up to 91.7 µM;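 further: cells exposed to compound for 40 hours; nearly all actives have a fitted effect of over 40% in size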
Outline: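 Cytotoxicity is scored as a concentration-dependent drop in cellular ATP in primary rat renal proximal tubule cells exposed for 40 hr. AC50 derives from Hill modelling.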

[6] = Cell Viability - Mesenchymal (AID 546); conditions: mesenchymal cells viability, qHTS; series mostly up to 91.7 µM;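 further: cells exposed to compound for 40 hours before reading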
Outline: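 Normal human renal glomerulus-derived kidney mesenchymal cells, 1000 per well in complete medium, were treated with compounds for 40 hr at 37 °C. Viability was read as intracellular ATP by CellTiter-Glo luminescence; AC50 values came from Hill-equation fits of qHTS concentration-response data.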

[7] = Cellular Toxicity (caspase-3) HepG2 (AID 654); conditions: HepG2 caspase-3 activation, luminescence, 0% = DMSO only, 100% = tamoxifen; series mostly up to 92.2 µM;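 further: cells exposed to compound for 16 hours before reading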
Outline: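 qHTS, HepG2, 1500 cells/well, complete medium; cpd 16 h 37 °C; Caspase-Glo 3/7, 20 min RT; lum. Norm: DMSO vs 100 uM tamoxifen; AC50 Hill fit.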

[8] = Cellular Toxicity (caspase-3) Jurkat (AID 655); conditions: Jurkat caspase-3 activation, luminescence, DMSO = 0%, tamoxifen = 100%; series mostly up to 92.2 µM;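 further: cells exposed to compound for 16 h at 37 °C before reading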
Outline: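 Caspase 3/7 activation is scored as increased luminescence in Jurkat cells cultured with compound for 16 hours in complete medium. AC50 values come from Hill fits of qHTS concentration-response data normalized to DMSO and 100 uM tamoxifen controls.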

[9] = Cellular Toxicity (caspase-3) HUV-EC-C (AID 656); conditions: HUV-EC-C cells, caspase-3 activation (apoptosis), vehicle = 0, 100 µM tamoxifen = 100%; series mostly up to 92.2 µM
Outline: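 Read-out: luminescence proportional to caspase 3/7 activity, measured 20 min after adding Caspase-Glo 3/7 reagent. Cells (HUV-EC-C) had received compound for 16 hr at 37°C. Increases relative to DMSO and 100 uM tamoxifen gave concentration-response AC50 values.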

[10] = Cellular Toxicity (caspase-3) SHSY5Y (AID 657); conditions: SH-SY5Y caspase-3 activation, DMSO zero, 10 µM staurosporine = 100%; series mostly up to 91.7 µM;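 further: cells exposed to compound for 16 hours at 37 °C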
Outline: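 Cells plated and incubated 5 h at 37 °C, dosed over a concentration range, incubated 16 h, then given Caspase-Glo 3/7 reagent for 1 h at room temperature before luminescence reading. Staurosporine (10 uM) defined full stimulation.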

[11] = Cellular Toxicity (caspase-3) BJ (AID 658); conditions: BJ fibroblasts, luminescence, normalized: DMSO 0%, staurosporine 100%; series mostly up to 91.7 µM
Outline: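 Luminescent aminoluciferin-substrate cleavage reports caspase 3/7 activity in normal human BJ fibroblasts after 16 hr compound exposure at 37 °C. Normalized to DMSO (basal) and 10 uM staurosporine (100%); AC50 from Hill fit of concentration-response.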

[12] = Cellular Toxicity (caspase-3) MRC-5 (AID 659); conditions: MRC-5 cells, luminescence, normalized: DMSO 0%, 10 µM staurosporine 100%; series mostly up to 91.7 µM;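 further: cells exposed to compound for 16 h at 37 °C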
Outline: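 Luminescence from caspase-cleaved aminoluciferin substrate (Caspase-Glo 3/7, 1 hr RT) reports caspase 3/7 activity in MRC-5 lung fibroblasts after 16 hr compound exposure. Normalized to DMSO basal and 10 uM staurosporine as 100%; AC50 from Hill fits.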

[13] = Cellular Toxicity (caspase-3) Mesangial (AID 660); conditions: mesangial cells, normalized: DMSO 0%, 100 µM tamoxifen 100%; series mostly up to 91.7 µM;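 further: cells exposed to compound for 16 h before the caspase read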
Outline: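 Concentration-response qHTS: compound-induced rise in caspase 3/7 luminescence in human mesangial cells after 16 h, normalized to DMSO and 100 uM tamoxifen controls.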

[14] = Cellular Toxicity (caspase-3) SK-N-SH (AID 661); conditions: SK-N-SH caspase-3 activation, qHTS, DMSO as zero, staurosporine as full; series mostly up to 91.7 µM
Outline: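 Caspase 3/7 activation is measured as a luminescence increase from aminoluciferin released by substrate cleavage in SK-N-SH cells after 16 hr compound treatment; values are AC50 from concentration-response curves.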

[15] = Cellular Toxicity (caspase-3) H-4-II-E (AID 663); conditions: H-4-II-E rat hepatoma, scaled: DMSO 0%, 100 µM tamoxifen 100%; series mostly up to 92.2 µM;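 further: cells exposed to compound for 16 hr before readout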
Outline: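 Luminescence from caspase-cleaved aminoluciferin substrate, read 20 min after reagent addition, reports caspase 3/7 activation in rat H-4-II-E cells after 16 hr compound exposure. Normalized to DMSO (basal) and 100 uM tamoxifen (100%); AC50 from Hill fits.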

Measured: outcome

C[C@@H]1C[C@H]2[C@@H]3CCC4=CC(=O)C=C[C@]4(C)[C@@]3(F)[C@@H](O)C[C@]2(C)[C@@]1(O)C(=O)CO
inactive: all assays above
